Source: PubChem BioAssay (ICCB-Longwood Screening Facility, Harvard Medical School)
This is one part of a sample in which hits are shown more often than they occur.
Sa growth inh = S. aureus growth inhibition; S. aureus RN4220 growth, OD600, 20 h, 42 °C; hits give low values; relative growth, % (concentration not given with the values); hit rate 0.53% among 170,000; AID 720641;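 active = relative growth at most 50% at the other temperature and 20+ points below 30 °C, or under 10% at both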
S aureus helic = S. aureus DNA helicase inhibition. purified S. aureus helicase, fluorescence unwinding assay. inhibition, % (test concentration not listed). hit rate 0.05% among 120,000; in the data active = inhibition above about 25%, passing the limit was not always enough;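 note: 0% = mean of negative control wells and 100% = mean of positive control wells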
An asterisk follows results filed as active; · = no result shown.

SMILES	Sa growth inh	S aureus helic
O=C(Cn1nnc(-c2cccc(C(F)(F)F)c2)n1)NC(=O)NC1CCCC1	99	1
COc1ccc(C(=O)Nc2c(O)c3ccccc3oc2=O)cc1OC	98	-3
CSc1nc2ccc3nc(NC(=O)C4=COCCO4)sc3c2s1	·	18
CCc1ccc(S(=O)(=O)/N=C2/C=C(Nc3ccccc3)C(=O)c3ccccc32)cc1	83	9
COc1ccc(-n2c(N(C(C)=O)C(C)=O)c(C#N)c3nc4ccccc4nc32)cc1	84	16
CC(NC(=O)Cc1ccccc1)C(c1ccccc1)N1CCOCC1 (stereo unspecified)	100	5
NNC(=O)c1cc2c(s1)CCCCC2	93	13
CN1CCC(N(C)Cc2csc(-c3ccc(Cl)cc3)n2)CC1	-0.3*	-17
C/C(=N\NC(=O)c1sc2ccccc2c1Cl)c1ccco1	153	·
C=CC1=C(C(=O)O)N2C(=O)[C@@H](NC(=O)C(=NO)c3csc(N)n3)[C@H]2SC1	-0.1*	·
COC(=O)CNC(c1ccccc1)c1cc(Br)ccc1NC(=O)CCN1CCOCC1 (stereo unspecified)	21*	6
O=C(Nc1ccc(Cl)cc1)Oc1ccccc1N1CCSCC1	117	·
Cc1ccc(C(=O)CC(=O)c2ccccc2O)cc1	0.8*	2
CC[n+]1c(C)sc2cc(SC)c(OC)cc21	1.8*	10
O=C1CCC(=O)N1CNc1ccccc1	89	-1
N=c1c2c(-c3ccccc3)c(-c3ccccc3)n(Cc3ccco3)c2ncn1CCCN1CCOCC1	89	13
Cc1cc(F)c(F)cc1C(=O)N1CCN(C)CC1	108	7
Cc1cccc(O)c1O	56	-13
COc1ccc2c(c1OC)C(=O)OC2NN(C)c1cccc(F)c1C#N (stereo unspecified)	89	·
Cc1onc(-c2ccccc2)c1C(=O)NC1C(=O)N2[C@@H]1SC(C)(C)[C@@H]2C(=O)O (stereo partly specified)	-0.9*	·
C=CC1=C(C(=O)O)N2C(=O)[C@@H](NC(=O)C(=NOCC(=O)O)c3csc(N)n3)[C@H]2SC1	-0.2*	·
CCN(CC)CCCNc1nc2cc(OC)c(OC)cc2c2nc(-c3cccnc3)nn12	94	43
O=C(Nc1ccc(F)cc1)Oc1ccccc1N1CCOCC1	95	-6
CC(=O)On1cc(F)c(=O)[nH]c1=O	0.7*	2
Cc1nn(-c2ccccc2)nc1C(=O)N1CCN(S(=O)(=O)c2ccc3c(c2)OCCCO3)CC1	82	13
SMILES	Sa growth inh	S aureus helic
CN(C)c1ccc(C2Nc3ccc4ncccc4c3C3=C2C(=O)CCC3)cc1 (stereo unspecified)	88	8
Cc1nc2c(C(=O)NCCc3ccccc3)c[nH]n2c(=O)c1Cc1ccccc1F	0.7*	·
CCCS(=O)(=O)c1ncc(Cl)c(C(=O)N(Cc2ccccc2)Cc2ccco2)n1	1.2*	·
Oc1cccc(N=Cc2cc(Br)ccc2O)c1	32*	-10
CN1CCc2c(OCc3ccc(Cl)cc3)cccc2C1=O	6.4*	15
C[C@H]1[C@H](NC(=O)/C(=N\OC(C)(C)C(=O)O)c2csc(N)n2)C(=O)N1S(=O)(=O)O	90	·
Cc1c(O)ccc(-c2n[nH]c(C(F)(F)F)c2Oc2ccccc2)c1O	·	-20
COc1cccc(Cn2nnc3c(=O)[nH]c(C4CCCN(C(=O)c5ccc(C)cc5)C4)nc32)c1 (stereo unspecified)	79	·
CC[C@H]1OC(=O)C[C@@H](O)[C@H](C)[C@@H](O[C@@H]2O[C@H](C)[C@@H](O[C@H]3C[C@@](C)(O)[C@@H](O)[C@H](C)O3)[C@H](N(C)C)[C@H]2O)[C@@H](CC=O)C[C@@H](C)C(=O)/C=C/C(C)=C/[C@@H]1CO[C@@H]1O[C@H](C)[C@@H](O)[C@@H](OC)[C@H]1OC	-0.2*	·
Oc1cccc2ccc(Nc3ccccn3)nc12	77	11
CCn1cc(C(=O)O)c(=O)c2cc(F)c(N3CCN(C(=O)c4ccccc4F)CC3)cc21	51	14
On1c(-c2ccccc2)cc2ccccc21	1.6*	3
Oc1ccc(Cl)cc1Sc1cc(Cl)ccc1O	3.6*	12
CCSc1nc2ccccc2s1	85	-22
O=C1C=CC(=O)N1CCc1ccccc1	19	17
COC(=O)C1=C(C)NC(=O)C1(NS(=O)(=O)c1ccc(C)cc1)C(F)(F)F (stereo unspecified)	72	4
Cc1cccc(N(C)C(=O)c2cc3c(=O)oc4ccccc4c3s2)c1	103	9
CCOC(=O)c1ccc(NC(=O)C2=CC(=O)N3CCN=C3S2)cc1	84	0
COc1ccc(C(=O)CSc2nnc(C)n2Cc2ccccc2)cc1OC	46	16
O=C(Nc1ccc(S(=O)(=O)Nc2ncccn2)cc1)c1ccc2c(c1)C(=O)N(Cc1ccncc1)C2=O	96	-35
O=C(O)Cc1coc(-c2ccc(F)cc2)n1	78	-19
CC(=O)Oc1ccc(C)cc1-n1nc2ccccc2n1	46*	0
Cc1noc(C)c1S(=O)(=O)/N=C/N(C)C	88	·
N#CC1=C(SCc2ccccc2)NC2=C(C(=O)CCC2)C1c1ccc(Cl)cc1 (stereo unspecified)	104	-5
O=C(O)c1ccccc1NS(=O)(=O)c1ccccc1	120	13
SMILES	Sa growth inh	S aureus helic
CCOc1ccc(CNC(=O)CCn2nc(C)c3c(C)n(-c4ccccc4)nc3c2=O)cc1	103	·
Nn1c(Cc2ccccc2F)nnc1SCc1cc(=O)oc2cc(O)c(O)cc12	139	55*
O=c1c(=NNc2nn[nH]n2)c(=O)c2ccccc12	1.4*	11
CCn1c(=O)cc(Nc2ccc(C)c(C)c2)[nH]c1=O	2.4*	-23
COc1ccc(OC)c(NC(=O)Cn2c(=O)oc3cc(Cl)ccc32)c1	87	·
Cc1cccc2sc(NC(=O)c3ccc(COc4ccc5ccccc5c4)o3)nc12	72	-7
CCN1C(C(=O)c2ccccc2)=C(OC(=O)c2ccc(Cl)cc2)c2ccccc2S1(=O)=O	53	·
CCn1cc(C(=O)O)c(=O)c2cc(F)c(N3CCN(C(=S)Nc4ccc5c(c4)OCO5)CC3)cc21	0.2*	18
O=C(c1ccccc1Nc1ccc(SC(F)F)cc1)N(CCO)CCO	114	4
Oc1c(CN2CCCCC2)cc(Cl)c2cccnc12	·	13
CN(C)S(=O)(=O)c1ccccc1	105	-13
COC(=O)c1ccc(-n2c(C)ccc2C)cc1	106	1
CCc1cc(=O)oc2c(C)c(OC3CCCCC3=O)ccc12 (stereo unspecified)	110	1
Cc1ccccc1Cc1c(C)nc2c(-c3ccccc3)c(C)[nH]n2c1=O	0.5*	·
Cc1nccc(-c2cccc(NN=C(C#N)C#N)c2)n1	-0.4*	20
Cc1ccc2c(c1)N(CCO)/C(=C/c1sc3ccccc3[n+]1C)S2	-1.4*	19
CCS(=O)(=O)c1nnnn1-c1ccccc1S(C)(=O)=O	89	3
CCCCC(=O)OC1=C(C(=O)c2ccccc2)N(CCC)S(=O)(=O)c2ccccc21	4.0*	·
CO/N=C(/C(=O)N[C@@H]1C(=O)N2C(C(=O)O)=C(COC(C)=O)CS[C@H]12)c1csc(N)n1	1.1*	·
CCn1cc(C(=O)O)c(=O)c2cc(F)c(F)cc21	85	8
COC(=O)c1c(C)[nH]c(C(=O)CN(C)Cc2cccc(OC)c2)c1C	98	9
